From PubChem BioAssay
The source made the active and inactive calls.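 How the source made its calls, unless noted: active means inhibition of the reporter signal at or above 50%; inactive means inhibition below 50%.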

What was measured:
[1] = inhibitors of TNFa-induced NFkB p65 translocation, primary screen, imaging, HUVEC, MLSMR starter and 10KST1 sets (AID 438;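 active means inhibition above 20% together with a positive visual image hit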;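 further: compound added about 3h40 before a 20 min TNFalpha stimulation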;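 on inhibition: signal is the nuclear over cytoplasmic p65 intensity ratio per well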); settings: HUVEC TNFa-induced p65 nuclear translocation; cell count: measured here: nuclei count (cytotoxicity indicator), at 2.08 µM; inhibition: at 2 µM, stronger effect = higher value, 0% TNFa-plus-vehicle, 100% no-TNFa wells
[2] = reduction of polyQ htt aggregates in cells – imaging, exon1htt(103Q)mCFP cells, high-content imaging, primary screen (AID 483;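 active means visual image review flags a hit and inhibition of aggregation exceeds 20%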;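 further: compound exposure lasted 3 days before fixation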;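 on nuclei count: percent of the per-plate median nuclei count of sample wells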); settings: exon1htt(103Q)mCFP cell line, aggregate imaging, at 2 µM; inhibition of aggregation: stronger effect = higher value; nuclei count: measured here: cell count, toxicity
[3] = endothelial E-selectin expression blockers – imaging, HUVEC, immunofluorescence, MLSMR starter and 10KST1 sets, primary screen (AID 487;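 active means visually confirmed hit in the image check and inhibition above 20%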;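 on inhibition: signal is fraction of cell area covered by stained E-selectin grains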;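 on nuclei count: 100% = median nuclei count of all wells on the same plate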); settings: HUVEC TNFalpha-induced E-selectin immunofluorescence imaging, at 2 µM; inhibition: stronger effect = higher value; nuclei count: measured here: cell number, toxicity
[4] = biological target: Voltage-gated potassium channel subunit beta-2 (Rattus norvegicus) (UniProt P62483); assay: inhibitors of rat Kvbeta2 reductase activity – biochemical, NADPH fluorescence, primary screen (AID 622;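 active means fluorescence slope higher than the sample average by over 3 SD, cut at about -0.22 in these data, passing the limit was not always enough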;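 further: slope of raw intensity against log time taken from 70 to 1610 s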); settings: recombinant KvBeta, 4-cyanobenzaldehyde reduction, at 10 µM, stronger effect = higher value
Sequence of Voltage-gated potassium channel subunit beta-2 (Rattus norvegicus) (P62483 whole entry, looked up): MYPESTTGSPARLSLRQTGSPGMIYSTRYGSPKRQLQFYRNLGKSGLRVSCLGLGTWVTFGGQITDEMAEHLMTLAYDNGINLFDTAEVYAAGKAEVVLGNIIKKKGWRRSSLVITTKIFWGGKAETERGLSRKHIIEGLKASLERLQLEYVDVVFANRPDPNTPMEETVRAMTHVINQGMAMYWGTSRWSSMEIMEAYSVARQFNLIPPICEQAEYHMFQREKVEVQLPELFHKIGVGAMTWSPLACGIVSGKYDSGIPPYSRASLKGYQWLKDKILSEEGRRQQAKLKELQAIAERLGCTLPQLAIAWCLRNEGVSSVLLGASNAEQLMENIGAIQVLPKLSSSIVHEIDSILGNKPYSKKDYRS

[5] = biological target: Voltage-gated potassium channel subunit beta-2 (Rattus norvegicus) (UniProt P62483); assay: enhancers of rat Kvbeta2 NADPH turnover – biochemical, NADPH fluorescence, primary screen (AID 623;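 active means NADPH fluorescence slope more negative than the mean of all samples by about 3 SD, 99.7% confidence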;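 further: fluorescence intensity change per second fitted from 20 to 320 s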); settings: Recombinant KvBeta, NADPH fluorescence decrease slope, 10 min; at 10 µM; stronger effect = lower value
[6] = biological target: Alpha-2C adrenergic receptor (Homo sapiens) (UniProt P18825); assay: compounds altering alpha2C-coupled GIRK flux – cell-based, HEK293 alpha2C/GIRK1/2, thallium flux, primary screen (AID 624;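 active means fluorescence slope after compound addition differing from the mean of all screened samples at 99.7% confidence, in either direction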;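 further: slope of fluorescence ratio to pre-addition baseline per second over 15 to 24 s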); settings: thallium flux BTC fluorescence, at 10 µM, actives lie on both sides
Sequence of Alpha-2C adrenergic receptor (Homo sapiens) (P18825 whole entry, looked up): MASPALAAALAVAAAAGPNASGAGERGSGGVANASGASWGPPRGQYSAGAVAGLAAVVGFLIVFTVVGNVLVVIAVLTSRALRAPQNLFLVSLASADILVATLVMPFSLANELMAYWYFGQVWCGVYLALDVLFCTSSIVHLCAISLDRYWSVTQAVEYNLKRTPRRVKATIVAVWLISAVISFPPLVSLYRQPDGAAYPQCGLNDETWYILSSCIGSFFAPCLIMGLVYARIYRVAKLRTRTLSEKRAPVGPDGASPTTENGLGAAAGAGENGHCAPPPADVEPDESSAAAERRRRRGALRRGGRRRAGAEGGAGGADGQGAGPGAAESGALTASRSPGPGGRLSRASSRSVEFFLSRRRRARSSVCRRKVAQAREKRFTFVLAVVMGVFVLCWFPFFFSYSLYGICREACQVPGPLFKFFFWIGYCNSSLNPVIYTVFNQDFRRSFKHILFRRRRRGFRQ

[7] = blockers of RIG-like receptor reporter activation – cell-based, Sendai virus stimulus, luciferase, 10K MLSCN set, TLR/RLR signaling modifier project, primary screen (AID 602276;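 active means inhibition at or above 50% at 10 µM; inactive means inhibition below 50%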;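 further: firefly luciferase from ISG56 promoter only with Renilla not read in this screen; 0% = Sendai virus plus DMSO and 100% = medium plus DMSO without virus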); settings: HEK293 RL24 IRF3 luciferase reporter, at 10 µM, stronger effect = higher value
[8] = TLR3 IRF3 reporter activation blockers – cell-based, poly I:C stimulus, luciferase, 10K MLSCN set, primary screen (AID 602277); settings: HEK293-TLR3 RL24 IRF3 luciferase reporter, at 10 µM, stronger effect = higher value

Row | SMILES | cell count [1] | inhibition [1] | inhibition of aggregation [2] | nuclei count [2] [%] | inhibition [3] | nuclei count [3] [%] | fluorescence slope [4] | NADPH fluorescence slope [5] | slope [6] | inhibition [7] | inhibition [8]
1 | Cc1sc2ncn3ncnc3c2c1C | 546 | -10% (inactive) | -1.7% (inactive) | 41.8 | 25.3% (inactive) | 102 | -0.617 (inactive) | -3.8e-05 (inactive) | 0.00315 (inactive) | -16.9% (inactive) | -56.2% (inactive)
2 | O=C(c1ccco1)N1CCN(/C(=N/S(=O)(=O)c2cccs2)c2ccccc2Cl)CC1 | 852 | -5.6% (inactive) | 2.4% (inactive) | 103 | 33.2% (inactive) | 95.1 | -0.491 (inactive) | -5.1e-05 (inactive) | 0.00477 (inactive) | -2.11% (inactive) | 12.2% (inactive)
3 | COc1ccc(-c2cc(O)cc(O)c2)cc1 | 397 | -10.3% (inactive) | -11% (inactive) | 103 | -25% (inactive) | 98.8 | -0.49 (inactive) | -7.1e-05 (inactive) | 0.00555 (inactive) | -15.5% (inactive) | -88.2% (inactive)
4 | CC1=C(C(=O)OCc2ccccc2)C(c2ccco2)n2ncnc2N1 (stereo unspecified) | 811 | -2.8% (inactive) | 7% (inactive) | 117 | -31.8% (inactive) | 109 | -0.595 (inactive) | 4.7e-06 (inactive) | 0.00658 (inactive) | 9.4% (inactive) | 25.1% (inactive)
5 | CC(C)OC(=O)c1ccc(OC(=O)c2cccnc2)cc1 | 424 | 3.3% (inactive) | -5.5% (inactive) | 107 | 12.1% (inactive) | 104 | -0.429 (inactive) | -6.3e-05 (inactive) | 0.00544 (inactive) | -2.15% (inactive) | -5.2% (inactive)
6 | CCOP(=O)(c1ccc(N(C)C)cc1)C(O)c1ccccc1OC (stereo unspecified) | 728 | -5.5% (inactive) | -2.8% (inactive) | 113 | -31.9% (inactive) | 116 | -0.387 (inactive) | 4.7e-05 (inactive) | 0.00598 (inactive) | 1.78% (inactive) | 10.6% (inactive)
7 | O=C1N(c2ccccc2)C2CS(=O)(=O)CC2N1c1ccc(Br)cc1 (stereo unspecified) | 566 | -12.3% (inactive) | 4% (inactive) | 88.5 | -32.1% (inactive) | 127 | -0.432 (inactive) | -1.5e-05 (inactive) | 0.00616 (inactive) | 6.69% (inactive) | 17.5% (inactive)
8 | O=C(NCCN1C(=O)C2C3C=CC(C3)C2C1=O)N1CCOCC1 (stereo unspecified) | 549 | -4.5% (inactive) | 7.2% (inactive) | 52.3 | -8.6% (inactive) | 69.7 | -0.586 (inactive) | -1e-05 (inactive) | 0.00653 (inactive) | 3.84% (inactive) | 27.8% (inactive)
9 | CCCN(Cc1cc2cc(C)ccc2[nH]c1=O)C(=O)c1cccc(OC)c1 | 594 | 8.2% (inactive) | -3.9% (inactive) | 101 | -74% (inactive) | 107 | -0.506 (inactive) | -5.1e-05 (inactive) | 0.00579 (inactive) | 10.4% (inactive) | 10.9% (inactive)
10 | O=C(CN1CCC(NC(=O)c2ccc(F)cc2)CC1)NCc1ccccc1F | 435 | 4.6% (inactive) | -0.1% (inactive) | 101 | -192% (inactive) | 110 | -0.438 (inactive) | -6.6e-06 (inactive) | 0.00564 (inactive) | 10.1% (inactive) | 23.8% (inactive)
11 | COc1ccccc1NC(=O)CSc1nnc(CC(=O)Nc2ccccc2)n1C | 455 | 4.9% (inactive) | -6.2% (inactive) | 89.5 | -44% (inactive) | 103 | -0.442 (inactive) | 3.5e-06 (inactive) | 0.0033 (inactive) | 8.73% (inactive) | 20.7% (inactive)
12 | CCOc1ccccc1CN(Cc1ccco1)S(=O)(=O)c1ccc(-n2cnnn2)c(OC)c1 | 439 | 5.7% (inactive) | 13.2% (inactive) | 99.8 | 4.1% (inactive) | 113 | -0.519 (inactive) | -1.2e-05 (inactive) | 0.00748 (inactive) | -53.6% (inactive) | 63.3% (active)
13 | CCOc1ccc(NC(=O)CSc2nnc(COc3c(C)cccc3C)o2)cc1 | 577 | 7.3% (inactive) | -15% (inactive) | 116 | -13.1% (inactive) | 115 | -0.567 (inactive) | -1.4e-05 (inactive) | 0.00747 (inactive) | 6.58% (inactive) | 30.3% (inactive)
14 | COc1ccc(S(=O)(=O)NCCC(=O)NC2CCCCCCC2)cc1 | 293 | 2.8% (inactive) | 13.6% (inactive) | 95 | -89.3% (inactive) | 97 | -0.4 (inactive) | -8.9e-05 (inactive) | 0.00674 (inactive) | 17.8% (inactive) | 26% (inactive)
15 | Cc1ccc(N2CC(C)Cn3c2nc2c3c(=O)n(CC(=O)OCc3ccccc3)c(=O)n2C)cc1C (stereo unspecified) | 242 | -3.2% (inactive) | 21.6% (inactive) | 77.7 | -43% (inactive) | 109 | -0.473 (inactive) | -2.8e-05 (inactive) | 0.00778 (inactive) | 28.5% (inactive) | 16.6% (inactive)
16 | CCC(C)(C)n1nnnc1C(c1ccc(OC)c(OC)c1)N1CCN(c2ccc(F)cc2)CC1 (stereo unspecified) | 406 | 4% (inactive) | -1% (inactive) | 96.8 | 10.4% (inactive) | 106 | -0.442 (inactive) | -2.6e-05 (inactive) | 0.00413 (inactive) | 14% (inactive) | 43.5% (inactive)
17 | COc1ccc(N2CCN(c3oc(COc4ccccc4Cl)nc3C#N)CC2)cc1 | 451 | 14.6% (inactive) | 5.4% (inactive) | 95.5 | -33.4% (inactive) | 104 | -0.438 (inactive) | -0.000162 (inactive) | 0.00642 (inactive) | 2.05% (inactive) | 15.7% (inactive)
18 | CCOc1ccccc1NC(=O)CSc1nnc(Cc2cccn2C)n1-c1ccc(F)cc1 | 529 | -2.9% (inactive) | -9.7% (inactive) | 93.1 | -55.6% (inactive) | 109 | -0.577 (inactive) | -3.6e-05 (inactive) | 0.00579 (inactive) | 12.1% (inactive) | 31.3% (inactive)
19 | COc1cccc(C2CC(c3ccc(F)cc3)Nc3nc(N)nn32)c1 (stereo unspecified) | 605 | -6.5% (inactive) | 1.4% (inactive) | 105 | -6.1% (inactive) | 117 | -0.501 (inactive) | 2.1e-05 (inactive) | 0.00747 (inactive) | -17.7% (inactive) | 16.2% (inactive)
20 | COc1ccccc1N1CCN(C(=O)CN(Cc2ccc(Cl)cc2)S(C)(=O)=O)CC1 | 458 | -7.3% (inactive) | -18.6% (inactive) | 112 | -130% (inactive) | 174 | -0.49 (inactive) | 7.6e-06 (inactive) | 0.00623 (inactive) | 17.3% (inactive) | 24.8% (inactive)
21 | O=C(NC12CC3CC(CC(C3)C1)C2)c1cncc(O)c1 | 708 | 13.5% (inactive) | -6.2% (inactive) | 102 | -200% (inactive) | 128 | -0.608 (inactive) | 5e-06 (inactive) | 0.0069 (inactive) | 7.2% (inactive) | 26.8% (inactive)
22 | COc1ccccc1N1CCN(C(=O)C2CCCO2)CC1 (stereo unspecified) | 405 | 2.5% (inactive) | -0.1% (inactive) | 124 | -14.4% (inactive) | 102 | -0.442 (inactive) | -8.7e-05 (inactive) | 0.0058 (inactive) | 11.6% (inactive) | 24.6% (inactive)
23 | O=C(Nn1cnnc1)c1cc2c(s1)CCCC2 | 346 | -3.4% (inactive) | -5.7% (inactive) | 108 | -41.7% (inactive) | 112 | -0.411 (inactive) | -4.9e-05 (inactive) | 0.00357 (inactive) | -4.21% (inactive) | 7.24% (inactive)
24 | Cc1csc(NC(=O)CCCSc2nc3ccccc3s2)n1 | 387 | 0.9% (inactive) | 0.5% (inactive) | 97.4 | -33.8% (inactive) | 110 | -0.594 (inactive) | -2.4e-05 (inactive) | 0.00267 (inactive) | 23.5% (inactive) | 26.7% (inactive)
25 | O=C(CSc1oc(-c2ccco2)nc1S(=O)(=O)c1ccccc1)NCC1CCCO1 (stereo unspecified) | 497 | -13.9% (inactive) | 7.5% (inactive) | 98.6 | -95% (inactive) | 174 | -0.492 (inactive) | -4.8e-05 (inactive) | 0.00481 (inactive) | 9.95% (inactive) | 20.2% (inactive)
26 | Cc1nc2ccc(N3C(=O)CCC3=O)cc2[nH]1 | 282 | -8% (inactive) | 9.2% (inactive) | 92.3 | -42.2% (inactive) | 113 | -0.553 (inactive) | 5.4e-06 (inactive) | 0.00593 (inactive) | 6.8% (inactive) | 15.6% (inactive)
